Here are results for 78 molecules from PubChem BioAssay AID489025 (Southern Research Specialized Biocontainment Screening …, 2010).

The campaign covered roughly 2,300 compounds. About 790 (34%) were called active. How the calls were made is not given here. The list shows a part of the results. Measured potencies and affinities stand elsewhere.

A short description of this experiment: THP-1 cell cytotoxicity, dose response, cytotoxicity control for non-replicating M. tuberculosis project (AID 489025). The settings on record: THP-1 cell viability; series mostly up to 40 µM.
With `O=C(CCNc1ccc(Cl)cc1)c1cccs1`, the molecule was classed as inactive.

For the molecule `Cc1occc1-c1nnc(-c2cc([N+](=O)[O-])cc([N+](=O)[O-])c2)o1`, the molecule was classed as inactive.

Turning to `Cc1cc(NC(=O)c2cc([N+](=O)[O-])cc([N+](=O)[O-])c2)no1`, the call was inactive.

Turning to `CCOC(=O)c1ccc(N=C(CC)c2c(O)n(C)c(=O)n(C)c2=O)cc1`, the molecule was classed as inactive.

As to `O=C1OC(/C(=C\Nc2cc(Cl)ccc2O)[N+](=O)[O-])c2ccccc21` (stereo not drawn), the call was inactive.

`COc1cccc2cc(-c3nc4ccccc4o3)c(=O)oc12`: the result was inactive.

With `CS(=O)(=O)Cc1nc2ccccc2oc1=O`, the molecule was called inactive.

For the molecule `O=C(OCC(=O)N1CCCC1)c1cc(Br)ccc1Cl`, the molecule was classed as inactive.

For `CC12CC3CC(C)(C1)CC(C(=O)N1CCCC1)(C3)C2`, the outcome was inactive.

As to `OC(COc1ccc2ccccc2c1Br)Cn1ccnc1` (stereo not drawn), the molecule was classed as inactive.

For the molecule `CCOc1ccc(Cn2c(=O)oc3ccccc32)cc1`, the molecule was classed as inactive.

Turning to `CCOC(=O)COc1ccc2c(c1)c(C(C)=O)c(C)n2Cc1ccccc1`, the molecule was called inactive.

With `O=C(COc1ccccc1)NCCSCc1ccc(Cl)cc1`, the call was inactive.

Turning to `OC(COc1ccccc1Cl)CN1CCN(CC(O)COc2ccccc2Cl)CC1` (stereo not drawn), the result was inactive.

As for `O=C(OCC#CCSc1nnc(-c2ccncc2)o1)c1cccs1`, the result was inactive.

`COc1ccc(COc2cccc(C=O)c2)cc1`: the molecule was called inactive.

For `CCCCn1c(=O)c(C(=O)Nc2nnc(C(C)C)s2)c(O)c2ccccc21`, the molecule was called inactive.

As for `CCOC(=O)Cc1csc(NC(=O)COc2ccc3c(c2)CCC3)n1`, the outcome was inactive.

Consider `CCCNC(=O)N1CCC(c2ccc3c(c2)OCO3)CC1`, for which the outcome was inactive.

As for `CCOC(=O)C1CCCc2c1[nH]c1c(C(N)=O)cccc21` (stereo not drawn), the molecule was called inactive.

In the case of `O=C(OCC#CCSc1nc2ccccc2o1)c1ccco1`, the molecule was called inactive.

Turning to `C/C(=N\O)c1cc(Cl)ccc1O`, the molecule was called inactive.

Regarding `O=C(COC(=O)c1cc(Cl)ccc1O)c1ccc2c(c1)OCO2`, the molecule was called inactive.

On to `CCOC(=O)COc1ccc2c(=O)cc(-c3ccccc3)oc2c1`, for which the call was inactive.

`CN(C)c1ccc(/C=C2\N=C(C(C)(C)C)OC2=O)cc1`: the molecule was classed as inactive.

For `O=c1c2c([N+](=O)[O-])cc([N+](=O)[O-])cc2nc2ccccn12`, the molecule was classed as inactive.

As for `O=C(OCc1cccc([N+](=O)[O-])c1)c1ccc2ccccc2n1`, the call was inactive.

As to `CSc1ccc(CNc2ncc(-c3cccc([N+](=O)[O-])c3)n2C)cc1`, the outcome was inactive.

Turning to `N[C@@H](Cc1ccccc1)c1nnc(SC/C=C/c2ccccc2)o1`, the result was inactive.

On to `CCOc1ccccc1C(=O)OCC(=O)Nc1nnc(-c2ccccc2)o1`, for which the result was inactive.

In the case of `O=C(COc1ccccc1)Nc1nnc(-c2ccc3c(c2)CCCC3)o1`, the call was inactive.

On to `O=C(Nc1nnc(-c2ccc3c(c2)CCCC3)o1)c1c(F)cccc1F`, for which the molecule was classed as inactive.

In the case of `CCOc1ccc(-c2nnc(NC(=O)CCCOc3cccc(C)c3)o2)cc1`, the call was inactive.

Consider `Cc1cccc(C(=O)Nc2nnc(-c3cccnc3)o2)c1`, for which the call was inactive.

On to `CCOc1ccc(C(=O)Nc2nnc(C3=COCCO3)o2)cc1`, for which the molecule was called inactive.

For `COc1ccc(C(=O)COC(=O)c2ccccc2O)c(OC)c1`, the call was inactive.

Take `O=Cc1ccc(OC2OCCOC2Oc2ccc(C=O)cc2)cc1` (stereo not drawn): the molecule was classed as inactive.

`O=C(CCN1CCN(C/C=C/c2ccccc2)CC1)Nc1ccc(Cl)cc1`: the molecule was called inactive.

As to `COc1ccccc1C(=O)OCC(=O)Nc1ccc(Cl)cn1`, the molecule was classed as inactive.

On to `C=CCOC(=O)c1ccc(-n2cnc(C)n2)nc1`, for which the outcome was inactive.

As for `NC(=O)CN1CCN(C2CC(=O)N(CCc3ccccc3)C2=O)CC1` (stereo not drawn), the molecule was classed as inactive.

`O=C(Nc1nnc(-c2ccc(Cl)cc2)o1)C1=COCCO1`: the molecule was called inactive.

For `COc1cccc(C(=O)OCC(=O)Nc2nnc(-c3ccccc3)o2)c1`, the molecule was classed as inactive.

Turning to `O=C(Nc1nnc(-c2ccc(Cl)cc2)o1)c1cccc(N2C(=O)CCC2=O)c1`, the molecule was called inactive.

Take `O=C(COc1ccccc1)Nc1nnc(-c2ccc(Cl)cc2)o1`: the molecule was classed as inactive.

Take `Cc1ccc(C(=O)Nc2nnc(-c3ccncc3)o2)cc1`: the result was inactive.

Turning to `O=C(COC(=O)CC12CC3CC(CC(C3)C1)C2)Nc1cccnc1Cl`, the call was inactive.

Turning to `CCc1ccc(N=CC2=C(O)CC(c3ccco3)CC2=O)cc1` (stereo not drawn), the molecule was classed as inactive.

Regarding `C(=C\c1ccccc1)/CSc1nc2ncccc2[nH]1`, the outcome was inactive.

Turning to `CCC(=O)c1ccc(OCc2ccc(C(=O)OC)cc2)cc1`, the outcome was inactive.

For the molecule `CCOC(=O)C1CCN(Cc2ccc(-c3ccccc3)cc2)CC1`, the molecule was called inactive.

Turning to `CCOC(=O)C1CCCN(Cc2ccc(OCc3ccccc3)cc2)C1` (stereo not drawn), the outcome was inactive.

As for `CCOC(=O)c1ccc(COC(=O)c2ccc(-c3nnc(-c4ccccc4)o3)cc2)o1`, the outcome was inactive.

Consider `COc1ccccc1N=Cc1nc(-c2ccccc2)oc1OC(C)=O`, for which the molecule was classed as inactive.

With `Brc1ccc(OCCCCN2CCCCC2)cc1`, the result was inactive.

As to `CN(CCOCCOc1ccc(F)cc1)Cc1ccccc1`, the outcome was inactive.

In the case of `Cc1ccc(NC(=O)ON=C2CCCC2)cc1`, the outcome was inactive.

Consider `Cc1ccc(NC(=O)COc2ccccc2)cc1Cl`, for which the molecule was called inactive.

Take `O=C(COc1ccc(Cl)cc1)Nc1ccc2[nH]ncc2c1`: the result was inactive.

Consider `CCOc1ccccc1OC(=O)c1cc2ccccc2oc1=O`, for which the call was inactive.

As to `Cc1cccc(OCCCCc2c(C)n[nH]c2C)c1`, the molecule was called inactive.

With `Cc1ccc(C(=O)NCCOc2cccc(C)c2)cc1`, the call was inactive.

In the case of `CCCCOC(=O)c1ccc(OC(=O)c2cccnc2)cc1`, the outcome was inactive.

For `COc1ccc(Cl)cc1N=Cc1c(O)c2ccccc2oc1=O`, the molecule was called inactive.

As for `COc1ccc(OC(=O)c2cc3cc(Cl)ccc3oc2=O)cc1`, the molecule was classed as inactive.

Regarding `Cc1ccc(NC(=O)CO/N=C/c2ccc(N(C)C)cc2)cc1`, the call was inactive.

Turning to `COc1ccc(CC(=O)OCC(=O)Nc2ccc(Br)cc2)cc1`, the call was inactive.

Turning to `O=C(Nc1ccccc1F)c1ccc(Br)o1`, the call was inactive.

As to `O=C(Nc1nnc(-c2ccco2)o1)c1cccc2ccccc12`, the result was inactive.

Regarding `Cc1cccc(NC(=O)COc2ccc(Br)cc2)n1`, the molecule was called inactive.

Turning to `Cc1ccc(CCC(=O)Nc2ccccc2F)s1`, the result was inactive.

`O=C(Nc1nnc(-c2ccc(Br)cc2)o1)c1ccco1`: the molecule was called inactive.

Consider `Cc1ccccc1C(=O)Nc1nnc(-c2ccco2)o1`, for which the molecule was called inactive.

Consider `O=C(Nc1nnc(-c2ccc(Br)cc2)o1)C1=COCCO1`, for which the call was inactive.

`O=C(COC(=O)c1ccc([N+](=O)[O-])s1)Nc1ccc(Cl)cn1`: the result was inactive.

As for `Fc1ccc(COc2ccc(-c3nnco3)cc2)cc1`, the molecule was called inactive.

For `Cc1ccc(C(=O)OCC(=O)N2CCCCCC2)c(O)c1`, the outcome was inactive.

On to `COc1ccc(-c2nc3ccc(C)cc3c(=O)o2)cc1OC`, for which the outcome was inactive.
